# Reference: publication PMC11006913
# Where a chain is given by its changes, count along the chain named.
# Experiments:
# Experiment in all cases: PBM; 200 nM protein, PBS
# Conditions in all cases: dsDNA, one strand shown
# VENTX [1] = target: T1, VENTX (Homo sapiens, UniProt O95231 78-163, R121Q)
# T1 sequence: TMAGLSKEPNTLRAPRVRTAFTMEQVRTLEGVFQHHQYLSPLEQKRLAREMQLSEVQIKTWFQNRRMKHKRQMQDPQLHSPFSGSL
# SIX6 [2] = target: T2, SIX6 (Homo sapiens, UniProt O95475 114-200, L167I)
# T2 sequence: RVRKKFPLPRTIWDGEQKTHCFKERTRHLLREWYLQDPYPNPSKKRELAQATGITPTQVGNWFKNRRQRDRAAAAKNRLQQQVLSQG
# HOXC9 [3] = target: HOXC9 (Homo sapiens, UniProt P31274 178-260, K195R)
# Chain of HOXC9 (Homo sapiens, UniProt P31274 178-260, K195R) (P31274 178-260 K195R): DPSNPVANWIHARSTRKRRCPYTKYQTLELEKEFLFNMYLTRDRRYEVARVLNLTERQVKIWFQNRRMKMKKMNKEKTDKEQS
# VENTX [4] = target: T3, VENTX (Homo sapiens, UniProt O95231 78-163)
# T3 sequence: T1 sequence with Q44R
# SIX6 [5] = target: T4, SIX6 (Homo sapiens, UniProt O95475 114-200, L143V)
# T4 sequence: T2 sequence with L30V, I54L
# HOXC10 [6] = target: HOXC10 (Homo sapiens, UniProt Q9NYD6 254-340)
# Chain of HOXC10 (Homo sapiens, UniProt Q9NYD6 254-340) (Q9NYD6 254-340): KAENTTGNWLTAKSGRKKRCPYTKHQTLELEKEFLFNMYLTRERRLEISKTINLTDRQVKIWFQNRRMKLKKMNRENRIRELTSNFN
# SIX6 [7] = target: T5, SIX6 (Homo sapiens, UniProt O95475 114-200, H141N)
# T5 sequence: T2 sequence with H28N, I54L
# SIX6 [8] = target: T6, SIX6 (Homo sapiens, UniProt O95475 114-200, T165P)
# T6 sequence: T2 sequence with T52P, I54L
# VENTX [9] = target: T7, VENTX (Homo sapiens, UniProt O95231 78-163, Y115F)
# T7 sequence: T1 sequence with Y38F, Q44R
# SIX6 [10] = target: T8, SIX6 (Homo sapiens, UniProt O95475 114-200, L167M)
# T8 sequence: T2 sequence with I54M
# SIX6 [11] = target: T9, SIX6 (Homo sapiens, UniProt O95475 114-200, L143M)
# T9 sequence: T2 sequence with L30M, I54L
# SIX6 [12] = target: T10, SIX6 (Homo sapiens, UniProt O95475 114-200, L143I)
# T10 sequence: T2 sequence with L30I, I54L
# SIX6 [13] = target: T11, SIX6 (Homo sapiens, UniProt O95475 114-200, T165G)
# T11 sequence: T2 sequence with T52G, I54L
# SIX6 [14] = target: T12, SIX6 (Homo sapiens, UniProt O95475 114-200, T139Q)
# T12 sequence: T2 sequence with T26Q, I54L
# HOXC9 [15] = target: HOXC9 (Homo sapiens, UniProt P31274 178-260)
# Chain of HOXC9 (Homo sapiens, UniProt P31274 178-260) (P31274 178-260): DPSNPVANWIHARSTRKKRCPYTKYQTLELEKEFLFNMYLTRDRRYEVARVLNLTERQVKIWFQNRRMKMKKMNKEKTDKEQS
# SIX6 [16] = target: T13, SIX6 (Homo sapiens, UniProt O95475 114-200, T165A)
# T13 sequence: T2 sequence with T52A, I54L
# HOXC9 [17] = target: HOXC9 (Homo sapiens, UniProt P31274 178-260, R193K)
# Chain of HOXC9 (Homo sapiens, UniProt P31274 178-260, R193K) (P31274 178-260 R193K): as the sequence (P31274 178-260) above, with R16K counted along it
# HOXC10 [18] = target: HOXC10 (Homo sapiens, UniProt Q9NYD6 254-340, K271E)
# Chain of HOXC10 (Homo sapiens, UniProt Q9NYD6 254-340, K271E) (Q9NYD6 254-340 K271E): as the sequence (Q9NYD6 254-340) above, with K18E counted along it
# SIX6 [19] = target: T14, SIX6 (Homo sapiens, UniProt O95475 114-200, L167V)
# T14 sequence: T2 sequence with I54V
# PROP1 [20] = target: PROP1 (Homo sapiens, UniProt O75360 56-141)
# Chain of PROP1 (Homo sapiens, UniProt O75360 56-141) (O75360 56-141): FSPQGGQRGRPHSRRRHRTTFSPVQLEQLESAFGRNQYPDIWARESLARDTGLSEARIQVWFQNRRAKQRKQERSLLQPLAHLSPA
# SIX6 [21] = target: T15, SIX6 (Homo sapiens, UniProt O95475 114-200)
# T15 sequence: T2 sequence with I54L
# PROP1 [22] = target: PROP1 (Homo sapiens, UniProt O75360 56-141, R99H)
# Chain of PROP1 (Homo sapiens, UniProt O75360 56-141, R99H) (O75360 56-141 R99H): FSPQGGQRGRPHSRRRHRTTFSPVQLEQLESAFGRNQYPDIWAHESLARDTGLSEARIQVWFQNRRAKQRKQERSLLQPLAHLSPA
# SIX6 [23] = target: T16, SIX6 (Homo sapiens, UniProt O95475 114-200, T165I)
# T16 sequence: T2 sequence with T52I, I54L
# HOXC9 [24] = target: HOXC9 (Homo sapiens, UniProt P31274 178-260, R222W)
# Chain of HOXC9 (Homo sapiens, UniProt P31274 178-260, R222W) (P31274 178-260 R222W): as the sequence (P31274 178-260) above, with R45W counted along it
# PROP1 [25] = target: PROP1 (Homo sapiens, UniProt O75360 56-141, F88S)
# Chain of PROP1 (Homo sapiens, UniProt O75360 56-141, F88S) (O75360 56-141 F88S): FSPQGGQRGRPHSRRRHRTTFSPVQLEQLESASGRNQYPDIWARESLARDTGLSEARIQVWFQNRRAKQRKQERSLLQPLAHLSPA
# HOXB6 [26] = target: HOXB6 (Homo sapiens, UniProt P17509 132-218, K202E)
# Chain of HOXB6 (Homo sapiens, UniProt P17509 132-218, K202E) (P17509 132-218 K202E): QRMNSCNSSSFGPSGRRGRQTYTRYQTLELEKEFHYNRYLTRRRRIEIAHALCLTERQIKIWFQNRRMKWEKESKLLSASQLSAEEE
# HOXA2 [27] = target: HOXA2 (Homo sapiens, UniProt O43364 129-215, R185T)
# Chain of HOXA2 (Homo sapiens, UniProt O43364 129-215, R185T) (O43364 129-215 R185T): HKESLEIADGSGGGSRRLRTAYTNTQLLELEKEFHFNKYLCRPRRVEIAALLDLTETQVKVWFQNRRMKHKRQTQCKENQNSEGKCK
# HOXA2 [28] = target: HOXA2 (Homo sapiens, UniProt O43364 129-215, R185K)
# Chain of HOXA2 (Homo sapiens, UniProt O43364 129-215, R185K) (O43364 129-215 R185K): as the sequence (O43364 129-215 R185T) above, with T57K counted along it
# VAX1 [29] = target: VAX1 (Homo sapiens, UniProt Q5SQQ9 86-172)
# Chain of VAX1 (Homo sapiens, UniProt Q5SQQ9 86-172) (Q5SQQ9 86-172): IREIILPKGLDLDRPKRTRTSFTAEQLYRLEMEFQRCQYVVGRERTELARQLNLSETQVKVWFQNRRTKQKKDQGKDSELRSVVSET
# VAX1 [30] = target: VAX1 (Homo sapiens, UniProt Q5SQQ9 86-172, T142I)
# Chain of VAX1 (Homo sapiens, UniProt Q5SQQ9 86-172, T142I) (Q5SQQ9 86-172 T142I): as the sequence (Q5SQQ9 86-172) above, with T57I counted along it
# HOXA2 [31] = target: HOXA2 (Homo sapiens, UniProt O43364 129-215, Y150S)
# Chain of HOXA2 (Homo sapiens, UniProt O43364 129-215, Y150S) (O43364 129-215 Y150S): as the sequence (O43364 129-215 R185T) above, with Y22S, T57R counted along it
# HOXA2 [32] = target: HOXA2 (Homo sapiens, UniProt O43364 129-215)
# Chain of HOXA2 (Homo sapiens, UniProt O43364 129-215) (O43364 129-215): as the sequence (O43364 129-215 R185T) above, with T57R counted along it
# VAX1 [33] = target: VAX1 (Homo sapiens, UniProt Q5SQQ9 86-172, K157R)
# Chain of VAX1 (Homo sapiens, UniProt Q5SQQ9 86-172, K157R) (Q5SQQ9 86-172 K157R): as the sequence (Q5SQQ9 86-172) above, with K72R counted along it
# HOXB6 [34] = target: HOXB6 (Homo sapiens, UniProt P17509 132-218)
# Chain of HOXB6 (Homo sapiens, UniProt P17509 132-218) (P17509 132-218): as the sequence (P17509 132-218 K202E) above, with E71K counted along it
sequence,measurement,setting,value
GCTTGGCC,binding signal,VENTX [1],"7.86 upbm affinity estimate (log intensity, higher = more binding, comparable within an allelic series)"
same,binding signal,SIX6 [2],"8.94 upbm affinity estimate (log intensity, higher = more binding, comparable within an allelic series)"
same,binding signal,HOXC9 [3],"9.68 upbm affinity estimate (log intensity, higher = more binding, comparable within an allelic series)"
same,binding signal,VENTX [4],"7.97 upbm affinity estimate (log intensity, higher = more binding, comparable within an allelic series)"
same,binding signal,SIX6 [5],"8.84 upbm affinity estimate (log intensity, higher = more binding, comparable within an allelic series)"
same,binding signal,HOXC10 [6],"10.1 upbm affinity estimate (log intensity, higher = more binding, comparable within an allelic series)"
same,binding signal,SIX6 [7],"8.96 upbm affinity estimate (log intensity, higher = more binding, comparable within an allelic series)"
same,binding signal,SIX6 [8],"8.86 upbm affinity estimate (log intensity, higher = more binding, comparable within an allelic series)"
same,binding signal,VENTX [9],"7.9 upbm affinity estimate (log intensity, higher = more binding, comparable within an allelic series)"
same,binding signal,SIX6 [10],"8.89 upbm affinity estimate (log intensity, higher = more binding, comparable within an allelic series)"
same,binding signal,SIX6 [11],"8.89 upbm affinity estimate (log intensity, higher = more binding, comparable within an allelic series)"
same,binding signal,SIX6 [12],"8.86 upbm affinity estimate (log intensity, higher = more binding, comparable within an allelic series)"
same,binding signal,SIX6 [13],"8.99 upbm affinity estimate (log intensity, higher = more binding, comparable within an allelic series)"
same,binding signal,SIX6 [14],"9.01 upbm affinity estimate (log intensity, higher = more binding, comparable within an allelic series)"
same,binding signal,HOXC9 [15],"9.78 upbm affinity estimate (log intensity, higher = more binding, comparable within an allelic series)"
same,binding signal,SIX6 [16],"8.94 upbm affinity estimate (log intensity, higher = more binding, comparable within an allelic series)"
same,binding signal,HOXC9 [17],"9.65 upbm affinity estimate (log intensity, higher = more binding, comparable within an allelic series)"
same,binding signal,HOXC10 [18],"10 upbm affinity estimate (log intensity, higher = more binding, comparable within an allelic series)"
same,binding signal,SIX6 [19],"8.95 upbm affinity estimate (log intensity, higher = more binding, comparable within an allelic series)"
same,binding signal,PROP1 [20],"6.59 upbm affinity estimate (log intensity, higher = more binding, comparable within an allelic series)"
same,binding signal,SIX6 [21],"8.89 upbm affinity estimate (log intensity, higher = more binding, comparable within an allelic series)"
same,binding signal,PROP1 [22],"6.63 upbm affinity estimate (log intensity, higher = more binding, comparable within an allelic series)"
same,binding signal,SIX6 [23],"8.91 upbm affinity estimate (log intensity, higher = more binding, comparable within an allelic series)"
same,binding signal,HOXC9 [24],"9.69 upbm affinity estimate (log intensity, higher = more binding, comparable within an allelic series)"
same,binding signal,PROP1 [25],"6.65 upbm affinity estimate (log intensity, higher = more binding, comparable within an allelic series)"
CTAATGGA,binding signal,VENTX [1],"11.7 upbm affinity estimate (log intensity, higher = more binding, comparable within an allelic series)"
CCCCTCGG,binding signal,VENTX [1],"8.03 upbm affinity estimate (log intensity, higher = more binding, comparable within an allelic series)"
same,binding signal,HOXC9 [3],"9.54 upbm affinity estimate (log intensity, higher = more binding, comparable within an allelic series)"
same,binding signal,VENTX [4],"7.93 upbm affinity estimate (log intensity, higher = more binding, comparable within an allelic series)"
same,binding signal,VENTX [9],"8.04 upbm affinity estimate (log intensity, higher = more binding, comparable within an allelic series)"
same,binding signal,HOXB6 [26],"8.78 upbm affinity estimate (log intensity, higher = more binding, comparable within an allelic series)"
same,binding signal,HOXA2 [27],"7.19 upbm affinity estimate (log intensity, higher = more binding, comparable within an allelic series)"
same,binding signal,HOXC9 [15],"9.64 upbm affinity estimate (log intensity, higher = more binding, comparable within an allelic series)"
same,binding signal,HOXC9 [17],"9.54 upbm affinity estimate (log intensity, higher = more binding, comparable within an allelic series)"
same,binding signal,HOXA2 [28],"10.3 upbm affinity estimate (log intensity, higher = more binding, comparable within an allelic series)"
same,binding signal,VAX1 [29],"7.12 upbm affinity estimate (log intensity, higher = more binding, comparable within an allelic series)"
same,binding signal,HOXC9 [24],"9.5 upbm affinity estimate (log intensity, higher = more binding, comparable within an allelic series)"
same,binding signal,VAX1 [30],"7.07 upbm affinity estimate (log intensity, higher = more binding, comparable within an allelic series)"
same,binding signal,HOXA2 [31],"10.4 upbm affinity estimate (log intensity, higher = more binding, comparable within an allelic series)"
same,binding signal,HOXA2 [32],"7.11 upbm affinity estimate (log intensity, higher = more binding, comparable within an allelic series)"
same,binding signal,VAX1 [33],"7.1 upbm affinity estimate (log intensity, higher = more binding, comparable within an allelic series)"
same,binding signal,HOXB6 [34],"8.89 upbm affinity estimate (log intensity, higher = more binding, comparable within an allelic series)"
